In PubChem BioAssay AID811 (The Scripps Research Institute Molecular Screening Center, 2007):
In all, about 16,000 compounds went through this assay and about 10 (0.06%) were called active. The sample as a whole holds a higher share of actives than the screen did. A number with no mark means an inactive call. Cut-off read from the data, not from the text of the source: active = inhibition above about 45%; inactive = the rest.

Molecular target: Toll-like receptor 4 (Homo sapiens) (UniProt O00206)
Test: blocks binding of human TLR4 to MyD88 (AID 811)
Details: Cell-based TLR4-MyD88 binding inhibition assay; at 10 µM; hits give high values

Chain of Toll-like receptor 4 (Homo sapiens) (O00206 whole entry, looked up): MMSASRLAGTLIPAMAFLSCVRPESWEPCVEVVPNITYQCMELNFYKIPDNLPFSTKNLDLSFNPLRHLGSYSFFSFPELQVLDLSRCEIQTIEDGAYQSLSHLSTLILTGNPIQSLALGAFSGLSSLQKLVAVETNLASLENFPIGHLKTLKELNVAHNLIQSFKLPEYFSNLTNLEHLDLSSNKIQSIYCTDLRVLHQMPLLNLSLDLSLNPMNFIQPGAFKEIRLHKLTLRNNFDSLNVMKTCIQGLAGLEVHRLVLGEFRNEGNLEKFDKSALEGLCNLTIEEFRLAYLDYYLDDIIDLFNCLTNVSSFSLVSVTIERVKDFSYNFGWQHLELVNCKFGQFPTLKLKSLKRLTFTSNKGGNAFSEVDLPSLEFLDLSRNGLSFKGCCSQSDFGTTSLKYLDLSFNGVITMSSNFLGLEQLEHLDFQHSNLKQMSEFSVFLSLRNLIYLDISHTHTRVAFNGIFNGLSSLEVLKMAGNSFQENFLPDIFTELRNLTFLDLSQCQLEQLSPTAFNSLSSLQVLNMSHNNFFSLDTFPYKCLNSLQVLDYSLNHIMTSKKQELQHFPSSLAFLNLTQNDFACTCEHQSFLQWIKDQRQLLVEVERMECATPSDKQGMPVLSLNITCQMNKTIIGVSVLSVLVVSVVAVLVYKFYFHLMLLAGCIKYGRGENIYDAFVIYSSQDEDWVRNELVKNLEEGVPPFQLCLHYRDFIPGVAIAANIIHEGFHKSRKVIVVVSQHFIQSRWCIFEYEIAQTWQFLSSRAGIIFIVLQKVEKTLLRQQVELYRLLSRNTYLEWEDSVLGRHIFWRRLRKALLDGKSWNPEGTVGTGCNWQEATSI

SMILES	inhibition [%]
NS(=O)(=O)c1cccc(NC(=O)c2ccccc2)c1	2.32
N/C(=N\S(=O)(=O)c1ccc(Cl)cc1)N1CCOCC1	-3.11
N/C(=N\OC(=O)c1ccc(Cl)cc1)c1cccc(CS(=O)(=O)c2ccccn2)c1	-5.81
COC(=O)c1sccc1-c1ccc(/C(C)=N/NC(N)=O)o1	0.98
COC(C)(OC)c1ccc(C#N)c(=S)[nH]1	-5.59
CN(C)c1cc(-c2cc(Cl)sc2Cl)oc(=O)c1Cl	-4.82
CCOC(=O)c1ccc2nc(C(F)(F)F)cc(N3CCN(Cc4ccccc4)CC3)c2c1	3.69
CCOC(=O)CN1C(=O)/C(=C\c2ccc(C)o2)N=C1c1ccccc1	0.42
O=C(Oc1ccc(Cl)cc1)c1snnc1-c1ccccc1	-12.5
Cc1c(S(=O)(=O)c2ccc(Cl)cc2)csc1C(=O)Nc1ccc2c(c1)OCCO2	-2.01
O=C(Nc1ccc(OCc2ccccc2)cc1)Nc1ccc2c(c1)C(=O)OC2	-6.75
Cn1cnnc1SC/C=C/c1ccccc1	-13.5
CNC(=O)c1ccccc1I	-1.84
O=c1[nH]c2c(=O)[nH]c(=S)[nH]c2nc1/C=C(\O)c1ccccc1	-4.76
CSc1c(C#N)c(N)nc(SCC(=O)c2ccc(OC(F)F)cc2)c1C#N	1.37
CC(C)(C)NC(=O)[C@@H]1C[C@@H]2CCCC[C@@H]2CN1C(=O)c1ccno1	2.92
CN(C)C(=S)Nc1ccc(Br)cc1Cl	-2.8
CCOC(=O)c1c(NS(=O)(=O)c2cccc3nsnc23)sc(C)c1C	-17.3
COC(=O)c1cnc(N2CCCN(C(=O)C3COc4ccccc4O3)CC2)nc1C(F)(F)F (configuration not stated)	-1.67
CC(=O)OCC(=O)[C@@]1(O)[C@H](C)CC2C3CCC4=CC(=O)C=CC4(C)C3=CCC21C (some centres not stated)	-5.02
NC(=O)c1c(C(F)(F)F)cc(C(F)(F)F)cc1C(F)(F)F	-6.47
O=C(Oc1ccccc1N1CCCCC1)c1sc2ccccc2c1Cl	4.69
CC(C)S(=O)(=O)/C(C#N)=C/NN1CCOCC1	-3.92
OCCNc1nc2ccccc2[nH]1	-3.29
CN(C(=O)Nc1ccc(Cl)cc1)n1cnc2ccccc2c1=O	-8.6
CCOC(=O)c1cnc2c(S(=O)(=O)C(C)C)csc2c1Sc1cccc(Cl)c1	-1.87

SMILES	inhibition [%]
Cc1cc(NC(=O)c2cc(-c3ccccc3)c(C(F)(F)F)s2)no1	-1.45
O=C(c1ccc(Oc2ccc(Cl)cc2)c([N+](=O)[O-])c1)N1CCCC1	0.91
CCOC(=O)Cn1sc2nc(C)cc(C)c2c1=O	-2.32
NC(=O)c1cccc2c1OCCO2	10.1
CC(CC(=O)O)Oc1ccc(Cl)cc1[N+](=O)[O-] (configuration not stated)	-0.53
NC(=NC(=O)CCn1c(=O)oc2ccccc21)c1cc(Cl)cc(Cl)c1	-2.8
Clc1cncc(Cl)c1N/N=C/C1CC2C=CC1C2 (configuration not stated)	5.74
O=C(NC(=O)c1ccno1)Nc1ccccc1Cl	-1.38
CCOC(=O)c1cc(Sc2ccccc2N)cc(C(=O)OCC)n1	-13.8
Cc1ccc2sc(NC(=O)NC(=O)c3c(Cl)cccc3Cl)nc2c1	-10.8
CC(=O)Nc1ccc(/C(N)=N/O)cc1	1.86
CC1(C)CC(=O)c2c(NCc3ccco3)sc(C#N)c2C1	8.27
CCOC(=O)Cn1cc(Cl)ccc1=O	-0.56
O=c1[nH]c2cc(Cl)c(Cl)cc2n1-c1ccncc1	-5.56
COC(=O)/C=C/c1cn(C2OCC(CO)C2O)c(=O)[nH]c1=O (configuration not stated)	5.73
O=[N+]([O-])c1ccc2c(c1)CCN2S(=O)(=O)c1ccccc1	-5.05
CC(C)CCOS(=O)(=O)c1ccc2c(c1)Cc1cc(S(=O)(=O)OCCC(C)C)ccc1-2	4.69
Cc1ccc(N=C2SC3(CC3)C(=O)N2c2ccc(C)cc2)cc1	-5.53
O=C(O)c1cnc(NCc2ccccc2)s1	-1.62
CCCN(CCC)S(=O)(=O)c1ccc(C(=O)O/N=C(\C)c2ccccc2O)cc1	0.96
Cc1nnc(Sc2ccc([N+](=O)[O-])c(Sc3nnc(C)s3)n2)s1	-6.36
Cc1cc(C)nc(N/C=C(\C#N)S(=O)(=O)c2ccc(Cl)cc2)n1	-13
O=C(O)CCC(=O)Nc1ccccc1	0.27
CCOC1=NC(C(F)(F)F)(C(F)(F)F)N=C(N2CCOCC2)O1	0.2
O=[N+]([O-])c1ccc2ncccc2c1-n1cccc1	2.94
CC(C)(C)c1ccc(C(=O)CC(N)=O)cc1	-4.12

SMILES	inhibition [%]
Cc1nnsc1C(=O)N/N=C/c1ccccc1Cl	-4.11
N#Cc1nccnc1N1CCN(c2ccccc2)CC1	10.5
CSc1nc(N)c2ccccc2n1	-9.58
CCOCCOCCN(CC)c1ccc(N=Nc2c(C#N)cc([N+](=O)[O-])cc2C#N)c(NC(C)=O)c1	-2.49
CCOC(=O)Cc1nnc(-c2ccc(Cl)cc2)o1	-0.7
O=C(N/N=C/c1ccc(Cl)cc1Cl)/C(=C/c1cccs1)NC(=O)c1ccccc1	-7.21
Cc1onc(-c2ccccc2)c1CNS(=O)(=O)c1ccc(-c2ccccn2)s1	-0.5
NS(=O)(=O)c1cc(Br)ccc1I	-0.48
CC1=CC(=O)C(CCC2=CC(=O)C(C)=CC2=O)=CC1=O	-7.79
COc1ccc(COCC(O)CN2CCN(c3ccc(C(F)(F)F)cn3)CC2)cc1 (configuration not stated)	-3.92
N#CC(c1cc2ccccc2cn1)c1ccc2c(c1[N+](=O)[O-])C(=O)c1ccccc1C2=O (configuration not stated)	8.07
Cc1cc(S(=O)(=O)O/N=C(\N)c2snnc2C)cc(C)c1F	11.7
O=C1CCN(Cc2ccccc2)C(=O)N1c1ccc2c(c1)CCO2	-14.4
O=C(O)CCC(=O)Nc1ccc2c(c1)OCCCO2	-5.34
O=C(NCc1ccccc1)c1cc2sccc2s1	3.11
CCc1ccnc(NS(=O)(=O)c2ccc3c(c2)OCCO3)c1	-7.82
CC1(C)CCc2cc(-c3ccnc(SCC(=O)c4ccccc4)n3)ccc2O1	-13.2
FC(F)(F)c1ccc(Cl)c(NC(=S)NN=C2CCCCCC2)c1	0.56
N#CC(Cc1ccccc1)Sc1ccccc1 (configuration not stated)	5.75
CCOC(=O)c1sc(SC)c(-c2ccccc2)c1N	2.9
C/C(=N\O)C(C)(C)Nc1ccc(C(C)(C)C)cc1	0.91
O=S(=O)(CCN1CCC(C(F)(F)F)CC1)c1ccccc1	-7.12
N/C(Cc1ccc(F)cc1F)=N\OC(=O)c1cccc(C(F)(F)F)c1	2.07
CCOC(=O)c1cc(C)n(-c2cccc([N+](=O)[O-])c2)c1-c1ccccc1	-2.88
CC(=O)OC1=CCC2C3CC[C@@]4(C)CC(OC(C)=O)CCC4(C)C3C(OC(C)=O)CC12C (some centres not stated)	5.37
CC1=NCCNC(C)=C1N1CCOCC1	2.33

SMILES	inhibition [%]
Cc1cc2nsnc2cc1Cl	0.39
OCCNC(=S)Nc1ccccc1-c1ccccc1	6.35
Cc1cc(S(=O)(=O)Oc2ccc(OCc3ccccc3)cc2)c(C)cc1Cl	9.02
CC(C)(C)NC(=O)N/N=C/c1[nH]ncc1Br	20.8
O=S(=O)(c1ccc(Cl)s1)N1CCN(c2ccccc2)CC1	-1.65
O=[N+]([O-])c1ccc(C2CC2(Br)Br)cc1 (configuration not stated)	11.1
CC(=O)c1ccc(C#Cc2ccccc2)cc1	-5.26
FC(F)(F)c1csc(N/N=C/c2ccccc2Cl)n1	-1.14
CSc1nc(N/C=C(\C#N)C(=O)c2cccs2)n2nc(C)cc2n1	-2.59
COC(=O)CCN1CCc2cc(N=Nc3ccc(C(F)(F)F)cc3)ccc21	3.28
Fc1cccc(Cl)c1CSc1nccn1-c1cccnc1	5.59
Cc1nc(C(=O)NNC(=S)Nc2ccccc2C(F)(F)F)cs1	-3.73
COc1cccc(OCc2ccccc2)c1C#N	-5
CCCN(CCC)S(=O)(=O)c1ccc(C(=O)NNC(=O)c2cc(OC)c(OC)c(OC)c2)cc1	-4.25
N#Cc1nc(-c2ccccc2)c(-c2ccccc2)nc1C#N	9.3
CCOC(=O)CNC(=O)CCc1cc(OC)c(OC)c(OC)c1	-5.89
COc1ccc(OC)c(CCCc2cc(OC)ccc2OC)c1	-1.32
O=C(CSc1nc2ccccc2o1)N1CCC(n2cccc2)CC1	-8.01
CC(=O)Nc1ccc(C)cc1N=Cc1ccncc1	-3.13
CCc1cnc(NS(=O)(=O)c2cc(Cl)sc2Cl)nc1-c1c(F)cccc1F	-8.06
Cc1cc(/C(N)=N/OC(=O)c2cccs2)c(-c2ccccc2)o1	3.39
N#C/C(=C\c1ccsc1Sc1ccc(Cl)cc1)S(=O)(=O)c1ccc(Cl)cc1	-3.72
Nc1c(-c2nnc(SCC(=O)c3ccccc3)o2)cnn1-c1ccccc1	-5.52
O=[N+]([O-])c1ccc(N2CCC2)cc1	8.05
